G9a block = blocks human histone lysine methyltransferase G9a | hit rate 8.8% among 350,000 | Potency, µM (highest dose often 102 µM), for the others: at the top dose activity, negative = inhibition, usual class: inhibitors | G9a H3K9 monomethylation, AlphaScreen, 2 h | Q96KQ7; further: on the % scale 0 is the no-effect control and ±100 the full control effect; nearly all actives have a fitted effect of over 75% in size
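Compounds were preincubated with 20 nM G9a for 15 min, after which biotinylated H3K9 peptide (500 nM) and SAM (20 uM) started a 2 h room-temperature reaction. Monomethylated product was quantified by antibody-based AlphaScreen chemiluminescence.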
JMJD2A Tudor inh = inhibitors of human JMJD2A Tudor domain; Potency, µM (series often up to 114 µM), for the others: at the highest dose activity change, negative = inhibition, actives largely listed as inhibitors; AID 504339; AlphaScreen JMJD2A-Tudor / H3K4me3 peptide binding; hit rate 4.4% among 390,000; O75164; further: on the % scale 0 is the no-effect control and ±100 the full control effect; nearly all actives have a fitted effect of over 50% in size
Target sequence (O75164 whole entry, looked up, the tested form may be a part): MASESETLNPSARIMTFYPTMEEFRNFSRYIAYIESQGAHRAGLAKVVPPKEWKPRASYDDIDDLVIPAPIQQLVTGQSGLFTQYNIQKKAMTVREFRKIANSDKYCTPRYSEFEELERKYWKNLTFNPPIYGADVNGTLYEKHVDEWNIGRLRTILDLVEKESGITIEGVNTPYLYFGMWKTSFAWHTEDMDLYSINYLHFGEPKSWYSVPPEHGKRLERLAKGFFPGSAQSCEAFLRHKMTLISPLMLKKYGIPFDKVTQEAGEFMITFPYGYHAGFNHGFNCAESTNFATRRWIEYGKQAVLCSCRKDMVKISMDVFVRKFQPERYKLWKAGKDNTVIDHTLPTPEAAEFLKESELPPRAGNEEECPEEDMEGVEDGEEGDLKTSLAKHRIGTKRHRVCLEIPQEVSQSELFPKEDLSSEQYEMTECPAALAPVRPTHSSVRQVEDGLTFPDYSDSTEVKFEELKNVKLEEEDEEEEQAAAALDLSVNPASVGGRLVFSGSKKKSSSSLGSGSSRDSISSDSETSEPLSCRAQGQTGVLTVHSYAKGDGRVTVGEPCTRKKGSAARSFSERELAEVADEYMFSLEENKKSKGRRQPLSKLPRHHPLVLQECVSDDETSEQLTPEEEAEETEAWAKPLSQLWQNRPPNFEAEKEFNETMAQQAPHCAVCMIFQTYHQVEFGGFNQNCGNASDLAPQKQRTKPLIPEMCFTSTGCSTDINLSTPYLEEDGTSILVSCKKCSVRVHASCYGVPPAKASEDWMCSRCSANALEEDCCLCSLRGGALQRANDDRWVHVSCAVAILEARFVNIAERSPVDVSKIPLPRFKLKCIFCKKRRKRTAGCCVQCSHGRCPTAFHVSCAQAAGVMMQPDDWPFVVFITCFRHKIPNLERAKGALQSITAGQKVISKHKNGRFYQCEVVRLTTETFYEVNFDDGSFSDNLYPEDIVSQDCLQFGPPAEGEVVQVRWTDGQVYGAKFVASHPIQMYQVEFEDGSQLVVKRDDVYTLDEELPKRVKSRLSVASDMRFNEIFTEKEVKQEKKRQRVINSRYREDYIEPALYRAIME
L3MBTL1 inh = blocks human L3MBTL1 | hit rate 0.66% among 230,000 | Potency, µM (titrated, usually from 57.1 µM), without a hit: top-dose activity, negative = inhibition, most hits filed as inhibitors | AID 485360 | AlphaScreen L3MBTL1–H3K9me1 peptide binding | Q9Y468; further: on the % scale 0 is the no-effect control and ±100 the full control effect; nearly all actives have a fitted effect of over 60% in size
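AlphaScreen proximity signal between nickel-chelate acceptor and streptavidin donor beads (final 10 ug/mL) reports binding of 50 nM L3MBTL1 to 75 nM biotin-H3 K9me1 peptide; complex incubated with compounds 30 min at room temperature; cefsulodin titration as control.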
HP1b chromo inh = inhibitors of HP1-beta chromodomain binding to methylated histone tails. P83916. AlphaScreen HP1-beta / biotin-H3K9me3 peptide binding. Potency, µM (doses to about 114 µM), for inactives: at the top dose activity change, negative = inhibition, usual class: inhibitors. hit rate 0.56% among 390,000. AID 540317; further: nearly all actives have a fitted effect of over 70% in size
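AlphaScreen: HP1-beta (50 nM) preformed 30 min with biotin-H3(1-18)K9me3 peptide (50 nM) in PBS pH 7.4, 0.01% Tween-20. Compound added for 30 min at RT, then streptavidin donor/nickel chelate acceptor beads (10 ug/mL) for 30 min.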
BAZ2B inh = blocks human BAZ2B. hit rate 4.4% among 360,000. Potency, µM (top dose mostly 114 µM), for the others: at the highest dose activity change, negative = inhibition, hits mostly inhibitors. AlphaScreen BAZ2B-H3K14Ac peptide displacement. AID 504333; further: on the % scale 0 is the no-effect control and ±100 the full control effect; nearly all actives have a fitted effect of over 60% in size
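AlphaScreen displacement of biotin-H3(5-23)K14Ac peptide (50 nM final) from BAZ2B (50 nM final) in PBS pH 7.4, 0.01% Tween-20; complex preformed 30 min RT, then compounds (top 110 uM) 30 min RT, beads 20 min dark.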
* hit, by the source's call; [ ] = another dose, or the depositor's remark. Compounds with a hit are over-represented: about 11% of the library has one in this group of screens. The call rests on the fitted dose curve; in most records, active means well fitted inhibition curve with a large enough effect; inconclusive means small, poorly fitted or top-dose-only effect; inactive means no such curve, though single readings can be large or run the other way. Potency means the concentration at half of the fitted maximal effect.

CC1=C(C(=O)Nc2ccccc2)C(c2ccncc2)C(C#N)=C(SCC(=O)NC(C)C)N1 (stereo unspecified) was read as G9a block 11.2µM*, JMJD2A Tudor inh -6.8%, L3MBTL1 inh 40.7%, HP1b chromo inh 33.4% and BAZ2B inh 5.7%.
Screening NC1(C(=O)O)CCc2cc(C(=O)O)ccc21 (stereo unspecified) returned G9a block 4.47µM*.
For O=C(O)c1ccc(Nc2nc(-c3ccccc3)cs2)cc1 the results were G9a block inconclusive, JMJD2A Tudor inh -21.1%, HP1b chromo inh 11.9% and BAZ2B inh -31.7%.
Screening CCN(CC)C(=O)Cn1cc(C(=O)C(=O)N2CCN(c3ccc(OC)cc3)CC2)c2ccccc21 returned G9a block 50.1µM*, JMJD2A Tudor inh -19.2%, HP1b chromo inh 7.5% and BAZ2B inh -33.6%.
COc1ccc(N2CCN(CCCNC(=O)c3c(C)nn(-c4ccc(F)cc4)c3-n3cccc3)CC2)cc1 was read as G9a block 4.47µM*, JMJD2A Tudor inh inconclusive, HP1b chromo inh -11.2% and BAZ2B inh 50.1µM*.
For O=C(CCCN1C(=O)c2ccccc2C1=O)Nc1nccs1 the results were G9a block inconclusive, JMJD2A Tudor inh -7.4%, HP1b chromo inh 17.0% and BAZ2B inh -2.5%.
Cn1cnnc1SC1CCCCC1NS(=O)(=O)c1ccc(Cl)cc1 (stereo unspecified) was read as G9a block 12.6µM*, JMJD2A Tudor inh -9.2%, L3MBTL1 inh 5.0%, HP1b chromo inh 21.7% and BAZ2B inh inconclusive.
For CC(=O)Cc1nsc(NC(=O)C2Cc3ccccc3C(=O)O2)n1 (stereo unspecified) the results were G9a block 56.2µM*, JMJD2A Tudor inh -26.8%, HP1b chromo inh 12.3% and BAZ2B inh -9.9%.
Cc1nnc(-c2cccc(Br)c2)c2cn(-c3ccccc3)nc12 was read as G9a block 8.0%, JMJD2A Tudor inh inconclusive, L3MBTL1 inh 3.7%, HP1b chromo inh 5.1% and BAZ2B inh 2.0%.
`CCOc1ccc(-c2nc(C#N)c(N3CCN(C)CC3)o2)cc1` gave G9a block -27.3%[12.7 µM], JMJD2A Tudor inh -25.2%, HP1b chromo inh -12.2% and BAZ2B inh -31.1%.
O=C(O)Cn1c(-c2ccccc2)nc2ccccc21 was read as G9a block 39.8µM*, JMJD2A Tudor inh 20.5%[11.4 µM], L3MBTL1 inh 5.0%, HP1b chromo inh -0.5% and BAZ2B inh -32.4%.
Screening CCN1CCN(c2cc(C)c3cc(NC(=O)CCC(=O)N4CCN(c5ccccc5)CC4)ccc3n2)CC1 returned G9a block 79.4µM*, JMJD2A Tudor inh inconclusive, HP1b chromo inh -18.1% and BAZ2B inh -19.7%.
CC(C)CCn1c(=O)c2cccnc2n(CC(=O)Nc2ccc(F)cc2)c1=O was read as G9a block 4.0%[59 µM], JMJD2A Tudor inh -4.4%, HP1b chromo inh 43.4% and BAZ2B inh -1.4%.
`COc1ccc(C2Nc3ccccc3C(=O)N2Cc2ccccc2)cc1COc1cccc(C)c1` (stereo unspecified) gave JMJD2A Tudor inh -12.2%.
Screening CCCCN1C(=O)C(O)(c2c(C)[nH]c3ccccc23)c2ccccc21 (stereo unspecified) returned G9a block 7.5%[59 µM], JMJD2A Tudor inh -25.1%, HP1b chromo inh -11.3% and BAZ2B inh -26.9%.
`O=C(COc1ccc(Cl)cc1)OCc1csc(Nc2ccccc2)n1` gave G9a block 10µM*, JMJD2A Tudor inh -22.8%, L3MBTL1 inh 5.4%, HP1b chromo inh 18.8% and BAZ2B inh -28.8%.
`Cc1ccc(C(=O)Nc2ccc(O)cc2C(=O)O)cc1C` gave G9a block inconclusive, JMJD2A Tudor inh inconclusive, HP1b chromo inh 3.3% and BAZ2B inh 79.4µM*.
`COc1ccccc1C1CC(c2ccco2)=NN1S(C)(=O)=O` (stereo unspecified) gave G9a block -38.4%, JMJD2A Tudor inh 50.1µM*, L3MBTL1 inh -1.4%, HP1b chromo inh -22.4% and BAZ2B inh -13.5%.
Screening CSCCC(=O)Nc1nc(-c2ccccn2)cs1 returned G9a block 8.91µM*, JMJD2A Tudor inh 89.1µM*, HP1b chromo inh 8.5% and BAZ2B inh 20µM*.
CCOc1ccc(C(=O)Nc2nnc(S(=O)(=O)Nc3ccccc3)s2)cc1 was read as G9a block -21.5%[59 µM], JMJD2A Tudor inh inconclusive, HP1b chromo inh 25.5% and BAZ2B inh -20.5%.
For COc1ccc(Cl)cc1NC(=S)N1CCN(c2ccccn2)CC1 the results were G9a block inconclusive, JMJD2A Tudor inh -10.2%, L3MBTL1 inh 1.3%, HP1b chromo inh 15.0% and BAZ2B inh 3.6%.
CCOC(=O)C1CCCN(Cc2ccc(OC)c(OCc3ccccc3)c2)C1 (stereo unspecified) was read as G9a block 44.7µM*, JMJD2A Tudor inh 28.2µM*, L3MBTL1 inh -2.2%, HP1b chromo inh inconclusive and BAZ2B inh -38.6%.
Screening COc1ccc(OC)c(NC(=S)NCc2ccc(S(N)(=O)=O)cc2)c1 returned G9a block 44.7µM*, JMJD2A Tudor inh -10.5%, L3MBTL1 inh -2.2%, HP1b chromo inh -17.9% and BAZ2B inh 5.5%.
For Cn1c(=O)n(C)c2cc([N+](=O)[O-])c(N3CCN(S(=O)(=O)c4ccccc4)CC3)cc21 the results were G9a block inconclusive, JMJD2A Tudor inh inconclusive, L3MBTL1 inh -6.1%, HP1b chromo inh -13.4% and BAZ2B inh inconclusive.
For COc1ccc(-c2nn(C)c3sc(C(=O)Nc4cc(OC)c(OC)c(OC)c4)cc23)cc1OC the results were G9a block inconclusive, JMJD2A Tudor inh inconclusive and HP1b chromo inh -18.2%.
CCc1nnc(NC(=O)c2nc(SCc3ccc(F)cc3)ncc2Cl)s1 was read as G9a block inconclusive, JMJD2A Tudor inh -13.8%, HP1b chromo inh 27.7% and BAZ2B inh -21.5%.
Screening O=C(N/N=C/c1ccc(O)c(O)c1)c1cc(-c2ccccc2)nc2ccccc12 returned G9a block 44.7µM*, JMJD2A Tudor inh inconclusive, HP1b chromo inh -28.9% and BAZ2B inh inconclusive.
`CSc1nsc(SC)c1C(N)=O` gave G9a block 8.3%, JMJD2A Tudor inh -28.2%, L3MBTL1 inh 0.5%, HP1b chromo inh -0.4% and BAZ2B inh 1.1%.
For O=c1cc(-c2ccccc2)cc(-c2ccccc2)n1CCCO the results were G9a block 16.3%[2.33 µM], JMJD2A Tudor inh -19.6%, L3MBTL1 inh 1.3%, HP1b chromo inh 12.6% and BAZ2B inh -3.2%.
Screening Clc1ccc(CSc2nnc(-c3cccnc3)n2Cc2ccco2)c(Cl)c1 returned G9a block 35.5µM*, JMJD2A Tudor inh -14.2%, L3MBTL1 inh -25.5%, HP1b chromo inh 2.7% and BAZ2B inh -24.1%.
For COc1cc(NC(=O)CSc2nncn2C)c(C)cc1[N+](=O)[O-] the results were G9a block 8.7%, JMJD2A Tudor inh -9.7%, L3MBTL1 inh 2.6%, HP1b chromo inh 25.7% and BAZ2B inh -4.1%.

Bioassay records (PubChem)
